Shown are actives, neighbours in structure and some others; about 2.2% of the full set was active somewhere.
APP 5UTR inh: APP translation inhibition; SH-SY5Y APP 5'UTR-luciferase reporter, luminescence; hit rate 0.82% among 190,000; inhibition, % at 2 µM; AID 1285;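 active = inhibition above a set limit, derived from the sample mean plus 3 SD, cut at about 45% in these data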
IEC-6 tox-1: counter-screen for KLF5 inhibitors: cytotoxicity in IEC-6 cells | hit rate 0.78% among 290,000 | AID 1825 | IEC-6 cytotoxicity, luminescence viability | inhibition, % at 5 µM;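 note: 0% = plate median of test compound wells and 100% = cytotoxic reference compound wells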
KLF5 inh: inhibitors of KLF5 expression; AID 1700; hit rate 0.23% among 290,000; inhibition, % at 5 µM; DLD-1 KLF5 promoter-luciferase reporter, luminescence;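 active = inhibition above a per-plate limit of that plate's mean compound inhibition plus 3 SD, cut at about 60% in these data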;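 note: 0% = DMSO wells and 100% = LY294002 at 200 µM; higher means less KLF5 promoter-driven luciferase light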
aSyn 5UTR inh: MLPCN primary screen, SNCA 5' untranslated region | inhibition, % (tested at 7.5 µM) | hit rate 0.82% among 300,000 | AID 1813 | alpha-synuclein 5'UTR reporter, inhibitor activity; in the data active = inhibition above about 60%;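 note: H4 neuroglioblastoma cells stably carrying SNCA 5'UTR luciferase fusion; 0% = DMSO wells and 100% = positive control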
BaF3 parental: parental Ba/F3 viability inhibition as JAK2V617F counter-screen; CellTiter-Glo ATP luminescence; inhibition, % at 5.6 µM; hit rate 1.1% among 220,000; AID 1486;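 active = inhibition above a per-campaign cutoff, the mean inhibition of all tested compounds plus 3 SD, cut at about 27% in these data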;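 note: 0% = DMSO wells and 100% = JAK Inhibitor I control wells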
Ba/F3 V617F tox: lowers viability of Ba/F3 cells expressing EpoR and JAK2V617F. ATP luminescence. inhibition, % at 5.6 µM. hit rate 1.1% among 220,000;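 active = inhibition above the campaign mean plus 3 SD over all tested compounds, cut at about 24% in these data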;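 note: cytokine-independent growth of Ba/F3 cells driven by EpoR plus mutant JAK2; 0% = DMSO-treated cells and 100% = JAK inhibitor I control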
KLF5 confirm: KLF5 inhibition, confirmation assay. shares compounds with KLF5 inh. DLD-1 KLF5 promoter firefly luciferase reporter, luminescence. inhibition, % at 4 µM. hit rate 79% among 610;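 active = inhibition above a set limit taken from the earlier primary screen, cut at about 63% in these data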;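 note: 0% = DMSO wells and 100% = LY294002 at 200 µM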
IEC-6 tox-2: kills rat IEC-6 cells in KLF5 counter-screen; inhibition, % at 4 µM; AID 1905; IEC-6 rat intestinal cells, viability luminescence; hit rate 56% among 610; shares compounds with KLF5 inh; in the data active = inhibition above about 23%;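 note: cells exposed to compounds for 48 hours before viability read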
IEC-6 cytotox cf: IEC-6 cytotoxicity, confirmation assay | shares compounds with IEC-6 tox-1 | IEC-6 rat intestinal epithelial viability, luminescence | inhibition, % at 5 µM | hit rate 63% among 1,900 | AID 1907;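 note: 0% = vehicle and 100% = reference cytotoxic drug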
* marks the source's active call; other numbers are inactive results; u = inconclusive; x = not tested or not shown. Cut-off read from the data, not from the text of the source, unless noted: active = inhibition above about 22%; inactive = the rest.

SMILES	APP 5UTR inh	IEC-6 tox-1	KLF5 inh	aSyn 5UTR inh	BaF3 parental	Ba/F3 V617F tox	KLF5 confirm	IEC-6 tox-2	IEC-6 cytotox cf
CC(C)(C)c1ccc(C(=O)COC(=O)CN2C(=O)NC3(CCCC3)C2=O)cc1	x	1	-21	-11	x	x	x	x	x
Oc1ccc(Br)cc1/C=N/Nc1nc(N2CCCCC2)nc(N2CCOCC2)n1	3	-1	10	-25	-5	-2	x	x	x
O=C1NC(=O)/C(=C\c2ccc(Oc3cnccn3)cc2)S1	-33	0	-24	-191	0	-3	x	x	x
COc1ccc(OC)c(NC(=O)CS(=O)(=O)Cc2ccccc2)c1	x	2	-30	11	x	x	x	x	x
C=CCS(=O)(=O)N1CCCC(Cc2ccccc2C)(C(=O)OCC)C1 (centres undefined)	x	-12	-1	7	x	x	x	x	x
CCCNC1=C(N(C(C)=O)c2cccc(F)c2)C(=O)c2ccccc2C1=O	49*	65*	96*	92*	104*	101*	51	53*	41*
COc1ccc(N/N=C/c2c(C(=O)O)ccc3ccccc23)cc1	x	41*	73*	56	40*	35*	91*	7	36*
COc1ccccc1N1CCN(C(=O)C2c3ccccc3Oc3ccccc32)CC1	87*	82*	70*	81*	78*	83*	70*	57*	57*
O=C(c1cc(-c2ccncc2)nc2c(Cl)cccc12)N1CCN(c2ccccc2F)CC1	x	67*	66*	99*	x	x	65*	47*	54*
CCOc1ccc(S(=O)(=O)NCc2ccccn2)cc1NC(=O)c1ccccc1F	x	88*	70*	76*	x	x	81*	55*	58*
Cc1ccccc1-c1cc2c(nn1)-c1ccccc1C2=O	-17	102*	102*	-13	88*	91*	-80	13	41*
CCOc1ccccc1C(=O)N1CCN(c2cccc(Cl)c2)CC1	94*	92*	85*	95*	85*	89*	109*	75*	67*
O=C(N/N=C/c1cc(Br)ccc1OC(=O)c1ccc(Br)cc1)c1ccncc1	x	97*	78*	45	x	x	90*	12	24*
Cc1cccc(N2CCN(C(=O)c3ccc(CS(=O)(=O)c4ccccc4C)o3)CC2C)c1 (centres undefined)	96*	76*	89*	97*	77*	75*	75*	53*	48*
COc1ccc2c(c1)sc1nc(-c3ccccc3)cn12	86*	76*	72*	105*	69*	70*	103*	70*	55*
O=C(c1cc([N+](=O)[O-])ccc1N1CCOCC1)N1CCN(c2ccccc2)CC1	x	90*	82*	91*	x	x	90*	73*	62*
C#CCOc1ccc(C2C3=C(COC3=O)Nc3cc4c(cc32)OCO4)cc1OC (centres undefined)	95*	95*	79*	132*	95*	94*	88*	83*	84*
Brc1ccc(C2=Nn3c(nnc3-c3n[nH]c4c3CCC4)SC2)cc1	94*	77*	67*	86*	81*	75*	67*	63*	59*
Cc1ccc(C(=O)c2cc([N+](=O)[O-])ccc2N2CCOCC2)c(C)c1	94*	91*	74*	98*	84*	76*	84*	70*	59*
Cc1cccc(N(C)S(=O)(=O)c2ccc(-c3cc(C)no3)s2)c1	x	78*	74*	88*	x	x	74*	55*	53*
COc1cccc(C(=O)Nc2ccc(N3CCN(C(=O)c4cccs4)CC3)cc2)c1	x	77*	63*	-162	x	x	56	35*	34*
O=C(CN1C(=O)c2ccccc2S1(=O)=O)N1CCN(c2ccccc2F)CC1	3	-4	2	14	7	0	x	x	x
COc1cc(CC(=O)NCC(C)(C)N2CCOCC2)cc(OC)c1OC	x	-4	-10	-5	x	x	x	x	x
O=C(Nc1ccc2ccccc2c1)c1onc2c1CCCC2	-206	-1	-133	-71	4	-4	x	x	x
O=C(CN1C(=O)c2ccc([N+](=O)[O-])cc2C1=O)Nc1ccccc1N1CCCC1	x	x	x	5	x	x	x	x	x
SMILES	APP 5UTR inh	IEC-6 tox-1	KLF5 inh	aSyn 5UTR inh	BaF3 parental	Ba/F3 V617F tox	KLF5 confirm	IEC-6 tox-2	IEC-6 cytotox cf
CCCN1CCN(CCCNC(=O)c2ccc3nc(N4CCCCC4)sc3c2)CC1	x	0	-138	-214	x	x	x	x	x
CC1=NN(c2ccccc2)C(=O)/C1=C\c1cc(C)n(-c2cccnc2)c1C	x	-2	-4	-12	-3	3	x	x	x
CC(C)(C)C1CCC(OC(=O)CN2CCOCC2)CC1 (centres undefined)	-16	-1	10	-108	4	0	x	x	x
COc1cc(-c2noc(C)c2/C=C/c2ccc(OC(C)=O)cc2)cc(OC)c1OC	x	91*	71*	95*	x	x	83*	63*	60*
CCCCNC(=O)NC1(C(F)(F)F)Oc2ccccc2O1	14	-3	-11	-31	4	7	x	x	x
Cc1ccc(C(=O)N/N=C/c2c(O)ccc3ccccc23)cn1	x	39*	94*	62*	x	x	85*	15	33*
Cc1cc(C(=O)N2CC=C(c3ccccc3)CC2)c2ccccc2n1	x	x	x	43	x	x	x	x	x
CCC1=Nc2cc(C(=O)NCc3ccco3)ccc2Sc2ccc(C)cc21	94*	81*	75*	104*	84*	86*	88*	67*	65*
CCOC(=O)COc1cccc2c(=O)n(CC(=O)NCc3ccccc3)ccc12	x	23*	81*	u	68*	73*	80*	30*	46*
CN(C)c1ccc(/C=C(\C#N)C(=O)c2ccccc2)cc1	x	6	1	6	1	0	x	x	x
CC(=O)Nc1ccc(S(=O)(=O)N2CCCN(c3nc(C)cc(C)c3C#N)CC2)cc1	x	-4	6	-12	x	x	x	x	x
CCCn1c(=S)[nH]c2sc3c(c2c1=O)CCCC3	x	4	-29	-11	x	x	x	x	x
COCCn1c(C)cc(C2=NNC(=Nc3ccc(Cl)cc3Cl)SC2)c1C	6	2	1	-2	4	1	x	x	x
Cc1ccc(-n2c(=O)c(C#N)cc3c(=O)n4ccccc4nc32)cc1	2	-4	3	-5	3	-2	x	x	x
O=C(CN1CCOCC1)Nc1ncc(Cc2ccccc2Cl)s1	4	-2	10	15	1	-6	x	x	x

Source: PubChem (several laboratories)
